Laboratory results reported in article PMC4336329 (PLoS ONE, 2015).
In all, about 310,000 compounds went through this assay and about 14,000 (4.5%) showed an effect of 50% or more. Effects have a minus sign here. Shown is part of a subset that was picked to be rich in strong results.

molecular target: human ether-à-go-go-related gene (hERG) potassium channel (human, UniProt Q12809); experiment: primary screen, population patch clamp on CHO cells stably expressing hERG; higher = less effect of the substance
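Further: peak tail current of the secondary pulse compared with the same well before compound.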

Chain of human ether-à-go-go-related gene (hERG) potassium channel (Q12809 whole entry, looked up): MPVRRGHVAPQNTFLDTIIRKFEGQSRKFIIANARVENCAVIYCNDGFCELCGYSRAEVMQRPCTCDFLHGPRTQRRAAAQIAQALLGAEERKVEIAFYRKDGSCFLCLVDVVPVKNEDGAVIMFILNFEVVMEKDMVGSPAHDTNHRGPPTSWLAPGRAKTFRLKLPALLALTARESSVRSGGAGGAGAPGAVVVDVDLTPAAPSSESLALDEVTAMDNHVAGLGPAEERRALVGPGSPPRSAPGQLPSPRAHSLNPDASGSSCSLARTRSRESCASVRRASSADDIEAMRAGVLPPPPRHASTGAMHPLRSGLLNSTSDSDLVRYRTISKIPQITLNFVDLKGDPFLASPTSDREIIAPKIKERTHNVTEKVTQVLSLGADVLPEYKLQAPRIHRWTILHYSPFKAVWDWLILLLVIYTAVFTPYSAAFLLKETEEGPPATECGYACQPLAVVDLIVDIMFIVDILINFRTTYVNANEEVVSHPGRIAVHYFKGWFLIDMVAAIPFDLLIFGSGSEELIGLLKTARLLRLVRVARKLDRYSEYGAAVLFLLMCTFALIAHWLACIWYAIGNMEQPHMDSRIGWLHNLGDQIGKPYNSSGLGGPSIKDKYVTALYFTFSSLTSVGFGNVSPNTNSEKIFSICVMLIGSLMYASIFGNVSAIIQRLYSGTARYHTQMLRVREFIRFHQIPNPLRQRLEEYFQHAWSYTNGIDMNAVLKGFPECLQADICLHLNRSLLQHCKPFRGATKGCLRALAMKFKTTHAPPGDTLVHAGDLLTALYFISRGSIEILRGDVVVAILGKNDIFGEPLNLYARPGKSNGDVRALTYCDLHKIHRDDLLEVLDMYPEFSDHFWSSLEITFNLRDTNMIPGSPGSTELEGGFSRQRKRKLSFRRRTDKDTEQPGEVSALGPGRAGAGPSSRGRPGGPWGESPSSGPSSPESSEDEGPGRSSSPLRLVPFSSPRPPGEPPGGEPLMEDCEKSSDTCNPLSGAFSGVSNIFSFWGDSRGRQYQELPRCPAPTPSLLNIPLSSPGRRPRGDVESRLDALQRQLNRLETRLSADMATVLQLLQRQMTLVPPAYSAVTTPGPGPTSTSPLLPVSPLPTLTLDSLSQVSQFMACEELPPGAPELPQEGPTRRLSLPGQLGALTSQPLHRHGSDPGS

Compound | hERG current change (%, negative = inhibition) at 10uM [%]
COc1ccc(CCNC(=O)C2CC(c3ccc([N+](=O)[O-])cc3)=NO2)cc1 (stereo not drawn) | -61.6
CCCc1cc(=O)n(-c2nc3ccccc3s2)[nH]1 | 11.2
Cc1cc(C(C)(C)CC(C)(C)C)ccc1OCCOCC[N+](C)(C)Cc1ccccc1.[Cl-] | -80.9
C/C(CCN1CCc2nc(-c3ccccc3)c(-c3ccccc3)cc2C1)=N\O[C@@H](C)c1cc(-c2c(C)cc(C)cc2C)no1 | 4.08
O=C(Nc1ccccc1)c1cc(S(=O)(=O)Nc2cccnc2)ccc1Cl | -3.06
Cc1ccc(S(=O)(=O)NCc2cccnc2)cc1C(=O)N1CCCC1 | 20.3
O=C(CNS(=O)(=O)c1ccc(Br)cc1)N1CCN(c2ccc(F)cc2)CC1 | -56.5
COc1ccc(CCNC(=S)Nc2ccc(C)cc2C)cc1 | 2.89
Cc1ccc(S(=O)(=O)N(CC(=O)Nc2cccnc2)c2ccccc2C)cc1 | -16.4
CNC(=O)COc1ccc2oc3c(c2c1)CCCC3 | 9.14
CCCC(Oc1ccc(Br)cc1)c1nc2c3cc(OC)c(OC)cc3nc(=S)n2[nH]1 (stereo not drawn) | 14.5
Cc1ccc(S(=O)(=O)NCc2ccc(C(=O)NCCN(Cc3ccccc3)C(C)C)cc2)cc1 | -36.4
Nc1nc(CN2CCN(Cc3ccccc3)CC2)nc(N2CCCc3ccccc32)n1 | -56.5
C=CCNC(=O)CN1CCC(n2c(C)nc3cc(C(F)(F)F)ccc32)CC1 | -62.1
CCCc1nc(C)c2c(=O)[nH]c(-c3cc(S(=O)(=O)N4CCN(CC)CC4)ccc3OCC)nn12.O=C(O)CC(O)(CC(=O)O)C(=O)O | 0.215
C/C(=N/OC(=O)c1c(-c2ccccc2Cl)noc1C)c1cnccn1 | -7.04
CC(C)n1c(CN2CCN(C(=O)c3ccco3)CC2)nc2c1c(=O)n(C)c(=O)n2C | -7.57
CCCCCCn1c(CN2CCC(C)CC2)nc2c1c(=O)n(C)c(=O)n2C | -8.75
OCCC1CN(Cc2cccn2-c2ccccn2)CCN1C1CCCCC1 (stereo not drawn) | -57.1
COc1ccc(CCNCc2c(-c3ccccc3)n(C)c3ccccc23)cc1.O=C(O)C(=O)O | -52.3

Compound | hERG current change (%, negative = inhibition) at 10uM [%]
Cc1ccc2nc(SCC(=O)Nc3cc([N+](=O)[O-])ccc3F)[nH]c2c1 | -57.4
CCN(CC)CCn1c(SCC(=O)Nc2ccc3c(c2)CCC3)nc2ccccc2c1=O | -83
O=C1NN(c2ccc(Br)cc2)C(=O)/C1=C\c1ccc(O)cc1O | 30.2
Cc1nnsc1C(=O)Nc1ccccc1 | 18.2
COc1ccc(NC(=O)CCN2CCCC(C)C2)cc1 (stereo not drawn) | -23.2
Cc1c(C)c2ccc(OC(C)C(=O)N3CC[C@@]4(O)CCCC[C@H]4C3)cc2oc1=O (stereo partly drawn) | -11.2
O=C1CS/C(=N\NC(=O)c2ccccc2)N1 | 15.6
NC(=O)CN1C2CCC1CC(NC(=O)C1CC1)C2 (stereo not drawn) | 14.7
Cc1ccc(C)c(OC(C)C(=O)Nc2nccs2)c1 (stereo not drawn) | 3.8
Cc1cc(C)c(NC(=O)COC(=O)CCn2c(C)csc2=O)c(C)c1 | -10.6
COc1ccc(C(=O)CCc2ccc(OC)c(OC)c2)cc1 | -10.3
O=C(Cc1cn2ccsc2n1)Nc1cccc2cnccc12 | 9.76
Cn1nccc1C(=O)N(CCN1CCCCC1)CC1CCCN(C2CCCC2)C1 (stereo not drawn) | -2.29
CC(/C=N\NC(=O)CN1CCN(Cc2ccccc2)CC1)=C\c1ccco1 | -53.6
CC(C)(C)c1cc(C(=O)NCCCn2ccnc2)cc(C(C)(C)C)c1.Cl | 13.1
CCOc1ccc(NS(=O)(=O)c2ccc(C(=O)NCCCN3CCCC3=O)cc2)cc1 | 7.23
O=S(=O)(NCC(c1cccnc1)N1CCN(c2ccccc2)CC1)c1cccs1 (stereo not drawn) | -60.4
CCC(NC(=S)NC1CCCCC1)c1ccc(C(C)C)cc1 (stereo not drawn) | 13.7
CC(C)c1ccc(Nc2nnc(SCC(=O)c3nnc(-c4ccccc4)o3)s2)cc1 | 22.2
Cc1nn(C)c(C)c1NC(=O)/C(C#N)=C\N(C)C | 12.6

Compound | hERG current change (%, negative = inhibition) at 10uM [%]
COc1ccc(CNC(=S)Nc2ccc(OC)cc2)cc1 | 3.09
COc1cc(CN2CCN(C3CCC3)CC2CCO)cc(OC)c1 (stereo not drawn) | 8.54
CCOC(=O)CN(C(=O)CSc1nnc(C)n1-c1ccccc1)c1ccccc1 | 6.79
Cc1ccccc1-n1nnc2c(=O)oc3ccccc3c21 | 8.96
COc1ccc(N2CCN(C(=O)CSc3nnnn3C3CC3)CC2)cc1 | -13.6
C=CCn1c(C2CC(=O)N(c3ccc(C)cc3)C2)nc2ccccc21 (stereo not drawn) | -58.4
CCSCc1nnc(SCC(=O)Nc2cccc(C(C)=O)c2)n1C | 11.9
Cc1c(CN2CCN(CC(C)(C)C)C(CCO)C2)[nH]c2ccccc12 (stereo not drawn) | 12.2
COc1ccc(CCNc2ncnc3c2oc2ccccc23)cc1OC.Cl | 0.357
Cc1ccc(OCC(O)Cn2c(=N)n(CCN3CCOCC3)c3ccccc32)cc1.Cl (stereo not drawn) | -43.6
CCOC(=O)C1CCCCC12C(C#N)=C(N)Oc1n[nH]c(C)c12 (stereo not drawn) | 10.1
OC(COc1cccc2ccccc12)CN1CCN(c2cccc(Cl)c2)CC1 (stereo not drawn) | 1.82
C/C(=N\Nc1nccnc1Cl)c1ccc([N+](=O)[O-])cc1 | -4.09
CN(C(=O)CSc1nnc(-c2ccco2)o1)C1CCCCC1 | -7.54
O=C(O)/C(=C\c1cn(-c2ccccc2)nc1-c1cccnc1)NC(=O)c1ccccc1 | 7.21
COCCCNC(=O)c1oc2ccc(S(=O)(=O)N(C)C3CCCCC3)cc2c1C | -4.45
CCCn1c(SCC(=O)Nc2ccccc2N2CCCCC2)nc2c1c(=O)n(C)c(=O)n2C | -29.9
N#Cc1c(Oc2ccc3ccccc3c2)sc(C(=O)c2ccccc2)c1N | 11.1
Cn1c(CNC(=O)CNC(=O)Cc2ccc(Cl)cc2)cc(=O)n(C)c1=O | 18.9
O=S(=O)(Nc1nc2ccccc2nc1Nc1ccc(N2CCOCC2)cc1)c1cc(Cl)ccc1Cl | -0.376
